Bioassay records (PubChem BioAssay)
An excerpt weighted towards active compounds, which were near 11% of everything screened.
USP30 block = inhibitors of human USP30 deubiquitinase; Ubiquitin carboxyl-terminal hydrolase 30 (Homo sapiens), Q70CQ3; 5.3% of 47,000 active; purified USP30, Ub-rhodamine cleavage fluorescence; inhibition, % at 25 µM; AID 1645860, 2021
USP28 block = inhibitors of human USP28 deubiquitinase; inhibition, % at 25 µM; AID 1645857, 2021; purified USP28, Ub-rhodamine cleavage fluorescence, 30 min; Ubiquitin carboxyl-terminal hydrolase 28 (Homo sapiens), Q96RU2; 3% of 47,000 active
OTUD3 block = inhibitors of human OTUD3 deubiquitinase; 0.7% of 47,000 active; inhibition, % at 25 µM; OTU domain-containing protein 3 (Homo sapiens), Q5T2D3; purified OTUD3, Ub-rhodamine fluorescence, 2 h
USP17 block = inhibitors of human USP17 deubiquitinase. inhibition, % at 50 µM. AID 1645855, 2021. 6.5% of 47,000 active. Ubiquitin carboxyl-terminal hydrolase 17-like protein 5 (Homo sapiens), A8MUK1. purified USP17, Ub-rhodamine cleavage fluorescence, 3 h
Target sequence (A8MUK1 whole entry, looked up): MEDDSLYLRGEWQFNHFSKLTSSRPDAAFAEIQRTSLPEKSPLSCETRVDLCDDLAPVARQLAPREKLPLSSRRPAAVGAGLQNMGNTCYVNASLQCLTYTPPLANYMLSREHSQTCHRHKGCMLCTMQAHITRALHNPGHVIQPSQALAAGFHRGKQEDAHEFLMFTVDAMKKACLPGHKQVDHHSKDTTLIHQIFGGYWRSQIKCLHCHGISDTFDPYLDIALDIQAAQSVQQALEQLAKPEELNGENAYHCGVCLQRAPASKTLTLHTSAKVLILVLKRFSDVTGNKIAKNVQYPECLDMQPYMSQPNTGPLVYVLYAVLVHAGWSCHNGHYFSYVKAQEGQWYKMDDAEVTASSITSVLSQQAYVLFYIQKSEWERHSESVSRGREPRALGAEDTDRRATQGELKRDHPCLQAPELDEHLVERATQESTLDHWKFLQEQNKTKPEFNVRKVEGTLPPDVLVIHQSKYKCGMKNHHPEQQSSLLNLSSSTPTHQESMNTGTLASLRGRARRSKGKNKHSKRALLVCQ
Starred values were filed as active, the others as inactive; i = inactive; / = no result given. Cut-off read from the data, not from the text of the source: active = inhibition above about 30%; inactive = the rest.

SMILES	USP30 block	USP28 block	OTUD3 block	USP17 block
COc1ccc(CNC(=O)CN2C(=O)c3cccc4cccc2c34)cc1	-15	22	-28	46*
Fc1cccc(Oc2nc(CN3CCOCC3)nc3sc4c(c23)CCCC4)c1	-78	7	-6	-14
Cc1cc(=O)n(CC(=O)Nc2ccc(F)c(F)c2)c(N2CCCC2)n1	-18	-2	-2	-12
CCC(C)NC(=O)[C@H](C)NC(=O)N1CCn2c1nc1ccccc12 (some centres undefined)	7	0	-3	0
O=C(Cn1cc(-c2nc(C3CC3)no2)ccc1=O)Nc1ccccc1	-19	0	1	49*
CC(C)=CCC/C(C)=C/CC/C(C)=C/Cc1c(C)[nH]c2ccccc2c1=O	0	7	8	8
CC(C)CCn1c(=O)c2ccccc2n2c(CCC(=O)NCCN3CCCC3)nnc12	-55	-4	-8	-13
Fc1ccc(Oc2nc(CN3CCOCC3)nc3sc4c(c23)CCCC4)c(Cl)c1	-28	58*	-9	4
COc1ccc(NC(=O)CCc2nc3sc4c(c3c(=O)[nH]2)CCCCC4)cc1	-181	-58	-40	-48
Cc1ccc(C(=O)Nc2cc3c4c(c2)CC(=O)N4CCC3)cc1C	-5	72*	8	10
Cc1ccc(NC(=O)Cc2nnc3cc(-c4nc(C)no4)ccn23)cc1	69*	42*	30*	13
CCc1oc2cc(O)ccc2c(=O)c1-c1ccc2c(c1)OCCO2	5	36*	2	-12
CCc1cc(OCC(=O)NC(c2ccccc2)c2ccccc2)ccc1Cl	8	4	6	19
N#Cc1ccc(NC(=O)N2CCC(c3nc4c(nnn4Cc4ccc(F)cc4)c(=O)[nH]3)CC2)cc1	30*	29	6	30*
Nc1nc(SCc2ccc([N+](=O)[O-])cc2)[nH]c(=O)c1NC(=O)c1ccco1	-34	-1	-7	-27
CCc1nnc(NC(=O)CN2C(=O)CCc3ccccc32)s1	0	0	9	-5
Cc1ccc2[nH]c3c(=O)n(CCc4ccc(O)cc4)cnc3c2c1	93*	43*	5	57*
COc1ccccc1-c1nc(-c2cn(-c3cccc(Cl)c3)nn2)no1	46*	20	17	-18
COc1ccc(S(=O)(=O)N(CC(=O)NCc2ccc3c(c2)OCO3)c2ccc(F)cc2)cc1OC	38*	20	17	34*
COc1ccccc1-c1nc(-c2nnn(Cc3ccccc3)c2C)no1	27	45*	18	24
COc1ccc(/C=C2\CC(=O)c3ccccc3C2)c(OC)c1	-16	14	8	5
CC1(C)C[C@@H](O)[C@]2(C)CC[C@]3(C)C(=CCC4[C@@]5(C)CC[C@H](O)[C@](C)(CO)[C@@H]5CC[C@]43C)[C@@H]2C1 (some centres undefined)	43*	4	2	53*
COc1cccc(NC(=O)Cn2cc(C(=O)C3CC3)c3ccccc32)c1	69*	12	9	53*
COc1cc2ncnc(NCc3cccs3)c2cc1OC	-1	5	-3	-8
Cc1sc2nc(-c3cccnc3)nc(N3CCc4ccccc4C3)c2c1C	-247	-26	-34	8
SMILES	USP30 block	USP28 block	OTUD3 block	USP17 block
COc1ccccc1-c1noc(-c2nnn(Cc3nc(-c4ccc(C)cc4)oc3C)c2C)n1	32*	-13	-1	-7
Oc1ccccc1-c1nc2ccc(Cl)cn2c1NCCc1ccccc1	5	8	11	15
CC(C)n1cnc2c1C(C(=O)N1CCN(c3ccccc3)CC1)N(CC1CC1)CC2 (centres undefined)	-28	-2	1	-16
Cc1cc(=O)n(CC(=O)NCc2ccc(F)cc2)c(-c2ccccc2)n1	39*	5	16	4
O=C(/C=C/c1ccccc1)Nc1nc(-c2ccccc2)c(-c2ccccc2)s1	22	16	11	11
CCCc1nc2sc3c(NCCCN4CCOCC4)ncnc3c2c2c1CCC2	-44	84*	-7	-12
Cc1ccc2c(c1)c1ncn(Cc3nc(C)no3)c(=O)c1n2CC(=O)NCc1ccccc1	87*	58*	23	72*
COc1ccc(CCNC(=O)CCn2c(=O)c3ccccc3n(Cc3ccc(C)cc3)c2=O)cc1OC	64*	14	17	43*
CCc1nc(-c2cccc(NC(=O)C3CC(=O)N(c4ccccc4)C3)c2)no1 (centres undefined)	30	8	17	16
O=C(CCn1cnc2c(cnn2-c2ccccc2)c1=O)N1CCCCC1	-2	-17	-12	-6
O=C(CSc1n[nH]c2nc3ccccc3n12)Nc1ccc2c(c1)OCO2	1	37*	1	-28
COc1cc(C(=O)N2CCCC2c2ccccc2)cc(OC)c1OC (centres undefined)	21	4	1	8
